Data taken from publication PMC5540273 (PLoS ONE, 2017).
“And” between values parts separate entries of the source, which are not always exact repeats. Equal entries are not always repeated. Where two headings read alike, the source gives them in different places.

How the values were obtained:
Settings in all cases: concentration: 1 μM, replicates: in singlicate, n = 1
[1] = test system: ERN1
[2] = test system: T1, FAK
T1 construct: gene PTK2

[3] = test system: FER
[4] = test system: FES
[5] = test system: FGFR1
[6] = test system: FGFR2
[7] = test system: FGFR3
[8] = test system: FGFR4
[9] = test system: FGR
[10] = test system: FLT1
[11] = test system: FLT3-autoinhibited
[12] = test system: FLT3
[13] = test system: FLT4
[14] = test system: FRK
[15] = test system: FYN
[16] = test system: GAK
[17] = test system: T2, GCN2(Kin.Dom.2,S808G)
T2 construct: gene EIF2AK4

[18] = test system: GRK1
[19] = test system: T3, GRK2
T3 construct: gene ADRBK1

[20] = test system: T4, GRK3
T4 construct: gene ADRBK2
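Note: KINOMEscan kinase panel screen.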

CCCCCc1nc2c(N)ncnc2n1CCCCC [SKF-97255]
%Inh [1]: 13%
%Inh [2]: 0%
%Inh [3]: 13%
%Inh [4]: 0%
%Inh [5]: 11%
%Inh [6]: 0%
%Inh [7]: 0%
%Inh [8]: 0%
%Inh [9]: 7%
%Inh [10]: 0%
%Inh [11]: 0%
%Inh [12]: 0%
%Inh [13]: 0%
%Inh [14]: 0%
%Inh [15]: 0%
%Inh [16]: 0%
%Inh [17]: 4%
%Inh [18]: 38%
%Inh [19]: 0%
%Inh [20]: 6%

COc1ccc(Nc2nccc(N3CCC(NC(=O)Nc4cc(C)ccc4C)C3)n2)cc1 (centres unmarked) [GSK1379741]
%Inh [1]: 0%
%Inh [2]: 0%
%Inh [3]: 0%
%Inh [4]: 0%
%Inh [5]: 0%
%Inh [6]: 0%
%Inh [7]: 0%
%Inh [8]: 0%
%Inh [9]: 5%
%Inh [10]: 16%
%Inh [11]: 0%
%Inh [12]: 0%
%Inh [13]: 1%
%Inh [14]: 0%
%Inh [15]: 2%
%Inh [16]: 9%
%Inh [17]: 0%
%Inh [18]: 0%
%Inh [19]: 0%
%Inh [20]: 0%

O=c1cc(N2CCOCC2)nc2n(Cc3cccc4ccccc34)ccn12 [GSK2333389]
%Inh [1]: 10%
%Inh [2]: 1%
%Inh [3]: 1%
%Inh [4]: 0%
%Inh [5]: 4%
%Inh [6]: 0%
%Inh [7]: 7%
%Inh [8]: 0%
%Inh [9]: 9%
%Inh [10]: 30%
%Inh [11]: 3%
%Inh [12]: 10%
%Inh [13]: 8%
%Inh [14]: 0%
%Inh [15]: 0%
%Inh [16]: 1%
%Inh [17]: 1%
%Inh [18]: 13%
%Inh [19]: 0%
%Inh [20]: 0%

Cl.Nc1ncnc2occ(-c3ccc(NC(=O)Nc4cc(C(F)(F)F)ccc4F)cc3)c12 [SB-707548]
%Inh [1]: 25%
%Inh [2]: 93.7%
%Inh [3]: 31%
%Inh [4]: 6%
%Inh [5]: 74%
%Inh [6]: 77%
%Inh [7]: 63%
%Inh [8]: 71%
%Inh [9]: 41%
%Inh [10]: 99.5%
%Inh [11]: 83%
%Inh [12]: 99.4%
%Inh [13]: 100%
%Inh [14]: 95.7%
%Inh [15]: 22%
%Inh [16]: 0%
%Inh [17]: 8%
%Inh [18]: 12%
%Inh [19]: 0%
%Inh [20]: 36%

O=C(Nc1n[nH]c2cc(-c3cccc(F)c3)ccc12)C1CC1 [SB-735464]
%Inh [1]: 12%
%Inh [2]: 3%
%Inh [3]: 1%
%Inh [4]: 34%
%Inh [5]: 0%
%Inh [6]: 0%
%Inh [7]: 0%
%Inh [8]: 0%
%Inh [9]: 33%
%Inh [10]: 0%
%Inh [11]: 0%
%Inh [12]: 21%
%Inh [13]: 0%
%Inh [14]: 6%
%Inh [15]: 0%
%Inh [16]: 9%
%Inh [17]: 0%
%Inh [18]: 14%
%Inh [19]: 0%
%Inh [20]: 12%

CCn1cnc2c(N)ncnc21 [GW345098]
%Inh [1]: 25%
%Inh [2]: 7%
%Inh [3]: 0%
%Inh [4]: 14%
%Inh [5]: 0%
%Inh [6]: 7%
%Inh [7]: 0%
%Inh [8]: 0%
%Inh [9]: 12%
%Inh [10]: 9%
%Inh [11]: 0%
%Inh [12]: 13%
%Inh [13]: 13%
%Inh [14]: 10%
%Inh [15]: 15%
%Inh [16]: 0%
%Inh [17]: 6%
%Inh [18]: 0%
%Inh [19]: 0%
%Inh [20]: 0%

Cc1cn2c(=O)cc(N3CCOCC3)nc2n1Cc1cccc(Cl)c1Cl [GSK2334006]
%Inh [1]: 0%
%Inh [2]: 0%
%Inh [3]: 33%
%Inh [4]: 8%
%Inh [5]: 1%
%Inh [6]: 26%
%Inh [7]: 18%
%Inh [8]: 1%
%Inh [9]: 51%
%Inh [10]: 34%
%Inh [11]: 10%
%Inh [12]: 13%
%Inh [13]: 39%
%Inh [14]: 28%
%Inh [15]: 23%
%Inh [16]: 35%
%Inh [17]: 12%
%Inh [18]: 2%
%Inh [19]: 3%
%Inh [20]: 0%

NCCNS(=O)(=O)c1ccc(-c2ccnc3[nH]ccc23)cc1 [GSK977617]
%Inh ([1]; 1 µM): 31% and 6%
%Inh ([2]; 1 µM): 5% and 0%
%Inh ([3]; 1 µM): 53% and 22%
%Inh ([4]; 1 µM): 11% and 0%
%Inh ([5]; 1 µM): 57% and 38%
%Inh ([6]; 1 µM): 6% and 0%
%Inh ([7]; 1 µM): 6% and 10%
%Inh ([8]; 1 µM): 11% and 6%
%Inh ([9]; 1 µM): 31% and 11%
%Inh ([10]; 1 µM): 60% and 33%
%Inh ([11]; 1 µM): 27% and 39%
%Inh ([12]; 1 µM): 87% and 73%
%Inh ([13]; 1 µM): 48% and 21%
%Inh [14]: 0%
%Inh ([15]; 1 µM): 25% and 16%
%Inh ([16]; 1 µM): 46% and 19%
%Inh [17]: 0%
%Inh ([18]; 1 µM): 75% and 52%
%Inh ([19]; 1 µM): 4% and 0%
%Inh ([20]; 1 µM): 12% and 36%

O=C(NCCNc1ccnc(Nc2ccc(F)cc2)n1)Nc1ccccc1F [GSK1379880]
%Inh [1]: 11%
%Inh [2]: 0%
%Inh [3]: 11%
%Inh [4]: 0%
%Inh [5]: 0%
%Inh [6]: 0%
%Inh [7]: 0%
%Inh [8]: 11%
%Inh [9]: 3%
%Inh [10]: 4%
%Inh [11]: 0%
%Inh [12]: 0%
%Inh [13]: 0%
%Inh [14]: 0%
%Inh [15]: 28%
%Inh [16]: 0%
%Inh [17]: 3%
%Inh [18]: 0%
%Inh [19]: 0%
%Inh [20]: 23%

Cl.Cl.Cl.Fc1ccc(-c2ncn(C3CCNCC3)c2-c2ccnc(Nc3ccccc3)n2)cc1 [SB-238039]
%Inh ([1]; 1 µM): 19% and 6%
%Inh [2]: 0%
%Inh ([3]; 1 µM): 0% and 1%
%Inh [4]: 0%
%Inh ([5]; 1 µM): 11% and 0%
%Inh [6]: 0%
%Inh [7]: 0%
%Inh [8]: 0%
%Inh ([9]; 1 µM): 60% and 41%
%Inh ([10]; 1 µM): 7% and 25%
%Inh ([11]; 1 µM): 0% and 18%
%Inh ([12]; 1 µM): 4% and 26%
%Inh ([13]; 1 µM): 15% and 9%
%Inh ([14]; 1 µM): 0% and 35%
%Inh ([15]; 1 µM): 0% and 1%
%Inh ([16]; 1 µM): 84% and 74%
%Inh ([17]; 1 µM): 0% and 27%
%Inh ([18]; 1 µM): 32% and 25%
%Inh ([19]; 1 µM): 0% and 16%
%Inh ([20]; 1 µM): 32% and 0%
